Test results taken from PubChem BioAssay (NCI).
About 79,000 compounds went through this panel and 15% of them were active in at least one assay; those are over-represented in the sample as a whole. Active and inactive are the calls of the source. Cut-off read from the data, not from the text of the source: active = growth inhibition above about 70%; inactive = the rest.

assay: NCI Yeast Anticancer Drug Screen. Data for the mec2-1 strain (AID 157); conditions: S. cerevisiae mec2-1 strain, at 50.0 µM, hits give high values
Method in brief: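 Vehicle-treated cultures served as reference for growth inhibition of compound-exposed mec2-1 yeast.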

Q: With CN(C)CCC(=O)Cc1ccccc1 as the compound, how does the growth inhibition read?
A: Its growth inhibition is -12.3% (inactive).

Q: With O=S(=O)(O)c1cccc2cccc(Nc3ccccc3)c12 as the compound, how does the growth inhibition read?
A: The growth inhibition was 0.35% (inactive).

Q: With O=C(CC1Sc2ccccc2NC1=O)Nc1cc(Cl)ccc1Cl (stereo not given) as the compound, how does the growth inhibition read?
A: Its growth inhibition is -18.3% (inactive).

Q: Which growth inhibition does the source give for Nc1ccc(N=Nc2ccncc2)c2ccccc12 here?
A: Its growth inhibition is 22.5% (inactive).

Q: For Cc1ccc2occ(/C=N/NC(N)=S)c(=O)c2c1, which growth inhibition is on record?
A: Its growth inhibition is -2.7% (inactive).

Q: Which growth inhibition does the source give for CC1=CC(C)S(=O)(=O)C1 (stereo not given) here?
A: The growth inhibition was -46.2% (inactive).

Q: With O=S(=O)(O)c1ccc2c(N=Nc3cccc4ccccc34)c(O)c(S(=O)(=O)O)cc2c1 as the compound, how does the growth inhibition read?
A: Its growth inhibition is 4.9% (inactive).

Q: For C/C(C#N)=C1/Nc2ccccc2NC1=O, which growth inhibition is on record?
A: The growth inhibition was 9.25% (inactive).

Q: For OC(CCN1CCC2CCC(C2)C1)(c1ccccc1)c1ccc(Cl)cc1 (stereo not given), which growth inhibition is on record?
A: Its growth inhibition is -16.1% (inactive).

Q: For c1ccc2c(c1)CCc1cc3cc4c(nc3nc1-2)-c1ccccc1CC4, which growth inhibition is on record?
A: Its growth inhibition is -15.8% (inactive).

Q: With COc1ccc(C2C(=O)C(Cl)N2Nc2nc(C)cc(=O)[nH]2)cc1OC (stereo not given) as the compound, how does the growth inhibition read?
A: The growth inhibition was -18.9% (inactive).

Q: Which growth inhibition does the source give for O=C(OC(c1ccccc1)c1ccccc1)c1ccccc1C(=O)c1ccccc1 here?
A: The growth inhibition was -15.1% (inactive).

Q: Which growth inhibition does the source give for NCS(=O)(=O)O here?
A: The growth inhibition was -23.1% (inactive).

Q: Which growth inhibition does the source give for COc1ccc2nc(NCCNCCO)cc(NCCNCCO)c2c1 here?
A: The growth inhibition was -3.25% (inactive).

Q: With COc1cc(C(c2c(O)c3ccccc3oc2=O)N2CCCC2)cc(OC)c1OC (stereo not given) as the compound, how does the growth inhibition read?
A: The growth inhibition was 5% (inactive).

Q: Which growth inhibition does the source give for CCCCCCCCCCCCOc1ccc2ccccc2c1 here?
A: Its growth inhibition is 15.9% (inactive).

Q: For CSC12CC3C(=O)C=C[C@@H](O)[C@@H]3N1C(=O)C1(SC)CC3C(=O)C=C[C@@H](O)[C@@H]3N1C2=O (stereo not given in full), which growth inhibition is on record?
A: Its growth inhibition is 78.2% (active).

Q: For CC(=O)/C=C/N(C)c1ccc(O)cc1, which growth inhibition is on record?
A: Its growth inhibition is 2.3% (inactive).

Q: With CCNC(=O)c1cc2ccccc2cc1O as the compound, how does the growth inhibition read?
A: Its growth inhibition is -6.85% (inactive).

Q: With Cc1ccc(S(=O)(=O)OCC2CCC(COS(=O)(=O)c3ccc(C)cc3)O2)cc1 (stereo not given) as the compound, how does the growth inhibition read?
A: Its growth inhibition is -14.4% (inactive).

Q: With O=C1CC(CC(=O)c2ccc(Br)cc2)C(=O)/C1=C(/O)c1ccc(Br)cc1 (stereo not given) as the compound, how does the growth inhibition read?
A: The growth inhibition was 14.2% (inactive).

Q: For OC1(Cl)c2cccc3cccc(c23)C1(O)Cl (stereo not given), which growth inhibition is on record?
A: Its growth inhibition is 5.8% (inactive).

Q: With O=C(NC1C2CC3CC(C2)CC1C3)c1cc(/C=C/c2ccccc2)[nH]c(=S)n1 (stereo not given) as the compound, how does the growth inhibition read?
A: The growth inhibition was 2.35% (inactive).

Q: With Nc1nc2c(c(=O)[nH]1)CN(c1ccc(S(N)(=O)=O)cc1)CN2 as the compound, how does the growth inhibition read?
A: The growth inhibition was -24.6% (inactive).

Q: Which growth inhibition does the source give for COc1cc(OC)cc(C(=O)NN)c1 here?
A: Its growth inhibition is -2.2% (inactive).

Q: With COc1ccc(C2=C(c3ccccc3)C(C)(C)Oc3ccc4ccccc4c32)cc1 as the compound, how does the growth inhibition read?
A: Its growth inhibition is -0.05% (inactive).

Q: For O=C(CN1CCCCC1)NC(=O)N/N=C\c1ccco1, which growth inhibition is on record?
A: The growth inhibition was 3% (inactive).

Q: With O=C(c1cccs1)c1ccc2ccccc2c1C(=O)O as the compound, how does the growth inhibition read?
A: Its growth inhibition is -11% (inactive).

Q: With CC1(C)OCC(C2OC3OC(C)(C)OC3C2OP(=O)(N2CC2)N2CC2)O1 (stereo not given) as the compound, how does the growth inhibition read?
A: Its growth inhibition is -31.4% (inactive).

Q: For COC(=O)C1CCC(=O)N1CN(C(C)=O)c1ccccc1 (stereo not given), which growth inhibition is on record?
A: Its growth inhibition is 8.6% (inactive).

Q: For O=C1C2=Cc3ccccc3OC2(O)Oc2ccc(O)cc21 (stereo not given), which growth inhibition is on record?
A: The growth inhibition was 6.75% (inactive).

Q: Which growth inhibition does the source give for O=S(=O)(Cc1ccccc1)C(I)c1ccccc1 (stereo not given) here?
A: Its growth inhibition is 55.9% (inactive).

Q: Which growth inhibition does the source give for O=c1[nH]c2cc(Cl)ccc2c2cc(Cl)ccc12 here?
A: The growth inhibition was 7.6% (inactive).

Q: With CCOC(=O)C(CN)c1ccccc1 (stereo not given) as the compound, how does the growth inhibition read?
A: Its growth inhibition is -9.5% (inactive).

Q: With O=[N+]([O-])c1c(Nc2ccccc2)ncnc1Nc1ccccc1 as the compound, how does the growth inhibition read?
A: Its growth inhibition is -15.9% (inactive).

Q: Which growth inhibition does the source give for COC(C)C(NC(=O)C1CCCN1C)C1OC(SCCOC(=O)c2ccccc2O)C(O)C(O)C1O (stereo not given) here?
A: The growth inhibition was 6.3% (inactive).

Q: Which growth inhibition does the source give for CCCCOC(=O)NC(=O)c1cn(CCCOC(=O)CCCCCCCCC(=O)OCCCn2cc(C(=O)NC(=O)OCCCC)c(=O)[nH]c2=O)c(=O)[nH]c1=O here?
A: Its growth inhibition is -28.2% (inactive).

Q: For O=[N+]([O-])c1ccc(NN=C2CCCCCC2)c([N+](=O)[O-])c1, which growth inhibition is on record?
A: Its growth inhibition is 8.35% (inactive).

Q: Which growth inhibition does the source give for CN(C)c1ccc(/C=C/C=C(/C#N)c2ccccc2)cc1 here?
A: Its growth inhibition is 8.5% (inactive).

Q: With O=C(NCCN1CCCC1)Nc1ccccc1Cl as the compound, how does the growth inhibition read?
A: Its growth inhibition is 27.2% (inactive).
